Of roughly 21,000 targets only a part is listed; those with the largest changes were picked by preference.

Compound in this experiment: CC1Cc2ccccc2N1C(=O)C1CCCN(C1)C(=O)CCl (mixture of isomers) [TRIM25 ligand 11 (diastereomer mixture)]
Put plainly: probe-labelled cysteine peptide fold change vs DMSO (competition) (log2 fold change); higher = less target engagement (more negative = stronger competition). The note with it: THP-1, incubation time: 4 h.
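Further: competitive chemoproteomic profiling in live THP-1 cells with an iodoacetamide desthiobiotin (IA-DTB) probe, comparing probe-labelled peptide intensities in compound-treated cells against DMSO-treated controls.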

Sequence of UniProt Q8NB90 (Q8NB90 whole entry, looked up): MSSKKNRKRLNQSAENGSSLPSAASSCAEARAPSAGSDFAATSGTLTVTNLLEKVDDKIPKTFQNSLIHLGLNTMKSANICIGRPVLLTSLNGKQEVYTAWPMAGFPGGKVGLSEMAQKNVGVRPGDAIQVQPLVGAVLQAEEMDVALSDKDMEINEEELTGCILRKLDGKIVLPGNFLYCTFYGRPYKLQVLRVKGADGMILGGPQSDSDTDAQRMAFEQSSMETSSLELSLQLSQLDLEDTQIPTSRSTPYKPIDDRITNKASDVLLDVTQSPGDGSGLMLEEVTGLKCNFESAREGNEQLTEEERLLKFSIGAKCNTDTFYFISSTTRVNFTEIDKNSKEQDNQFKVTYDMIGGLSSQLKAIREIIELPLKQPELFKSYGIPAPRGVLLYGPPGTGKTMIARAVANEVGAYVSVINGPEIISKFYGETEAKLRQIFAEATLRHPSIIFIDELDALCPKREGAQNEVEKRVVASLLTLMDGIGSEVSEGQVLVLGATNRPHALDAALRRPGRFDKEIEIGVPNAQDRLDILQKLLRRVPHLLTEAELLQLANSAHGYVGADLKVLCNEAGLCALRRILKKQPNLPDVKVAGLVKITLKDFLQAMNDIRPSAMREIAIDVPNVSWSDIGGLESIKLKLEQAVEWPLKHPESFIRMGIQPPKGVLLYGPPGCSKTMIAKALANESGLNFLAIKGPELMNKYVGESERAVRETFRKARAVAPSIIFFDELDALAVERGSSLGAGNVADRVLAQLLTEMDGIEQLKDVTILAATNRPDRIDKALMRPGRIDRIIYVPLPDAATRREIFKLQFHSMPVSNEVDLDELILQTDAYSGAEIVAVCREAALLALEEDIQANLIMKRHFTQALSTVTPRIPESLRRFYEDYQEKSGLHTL
Sequence of UniProt Q99470 (Q99470 whole entry, looked up): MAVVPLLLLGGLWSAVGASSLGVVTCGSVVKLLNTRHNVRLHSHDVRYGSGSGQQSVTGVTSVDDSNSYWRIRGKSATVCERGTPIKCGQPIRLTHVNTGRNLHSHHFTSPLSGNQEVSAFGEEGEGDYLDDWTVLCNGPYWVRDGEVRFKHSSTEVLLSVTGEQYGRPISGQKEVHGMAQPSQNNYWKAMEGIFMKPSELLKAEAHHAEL
Sequence of UniProt Q8N6T7 (Q8N6T7 whole entry): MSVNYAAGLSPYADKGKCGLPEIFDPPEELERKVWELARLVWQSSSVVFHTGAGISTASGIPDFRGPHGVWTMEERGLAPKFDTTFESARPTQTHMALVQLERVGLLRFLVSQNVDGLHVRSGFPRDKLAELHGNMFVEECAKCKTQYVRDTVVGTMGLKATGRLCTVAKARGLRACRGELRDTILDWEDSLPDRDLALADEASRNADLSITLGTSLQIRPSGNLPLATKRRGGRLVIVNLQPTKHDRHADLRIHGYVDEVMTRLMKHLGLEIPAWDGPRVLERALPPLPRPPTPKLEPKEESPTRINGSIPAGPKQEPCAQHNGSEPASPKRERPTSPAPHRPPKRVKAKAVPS
Sequence of UniProt P51531 (P51531 whole entry, looked up): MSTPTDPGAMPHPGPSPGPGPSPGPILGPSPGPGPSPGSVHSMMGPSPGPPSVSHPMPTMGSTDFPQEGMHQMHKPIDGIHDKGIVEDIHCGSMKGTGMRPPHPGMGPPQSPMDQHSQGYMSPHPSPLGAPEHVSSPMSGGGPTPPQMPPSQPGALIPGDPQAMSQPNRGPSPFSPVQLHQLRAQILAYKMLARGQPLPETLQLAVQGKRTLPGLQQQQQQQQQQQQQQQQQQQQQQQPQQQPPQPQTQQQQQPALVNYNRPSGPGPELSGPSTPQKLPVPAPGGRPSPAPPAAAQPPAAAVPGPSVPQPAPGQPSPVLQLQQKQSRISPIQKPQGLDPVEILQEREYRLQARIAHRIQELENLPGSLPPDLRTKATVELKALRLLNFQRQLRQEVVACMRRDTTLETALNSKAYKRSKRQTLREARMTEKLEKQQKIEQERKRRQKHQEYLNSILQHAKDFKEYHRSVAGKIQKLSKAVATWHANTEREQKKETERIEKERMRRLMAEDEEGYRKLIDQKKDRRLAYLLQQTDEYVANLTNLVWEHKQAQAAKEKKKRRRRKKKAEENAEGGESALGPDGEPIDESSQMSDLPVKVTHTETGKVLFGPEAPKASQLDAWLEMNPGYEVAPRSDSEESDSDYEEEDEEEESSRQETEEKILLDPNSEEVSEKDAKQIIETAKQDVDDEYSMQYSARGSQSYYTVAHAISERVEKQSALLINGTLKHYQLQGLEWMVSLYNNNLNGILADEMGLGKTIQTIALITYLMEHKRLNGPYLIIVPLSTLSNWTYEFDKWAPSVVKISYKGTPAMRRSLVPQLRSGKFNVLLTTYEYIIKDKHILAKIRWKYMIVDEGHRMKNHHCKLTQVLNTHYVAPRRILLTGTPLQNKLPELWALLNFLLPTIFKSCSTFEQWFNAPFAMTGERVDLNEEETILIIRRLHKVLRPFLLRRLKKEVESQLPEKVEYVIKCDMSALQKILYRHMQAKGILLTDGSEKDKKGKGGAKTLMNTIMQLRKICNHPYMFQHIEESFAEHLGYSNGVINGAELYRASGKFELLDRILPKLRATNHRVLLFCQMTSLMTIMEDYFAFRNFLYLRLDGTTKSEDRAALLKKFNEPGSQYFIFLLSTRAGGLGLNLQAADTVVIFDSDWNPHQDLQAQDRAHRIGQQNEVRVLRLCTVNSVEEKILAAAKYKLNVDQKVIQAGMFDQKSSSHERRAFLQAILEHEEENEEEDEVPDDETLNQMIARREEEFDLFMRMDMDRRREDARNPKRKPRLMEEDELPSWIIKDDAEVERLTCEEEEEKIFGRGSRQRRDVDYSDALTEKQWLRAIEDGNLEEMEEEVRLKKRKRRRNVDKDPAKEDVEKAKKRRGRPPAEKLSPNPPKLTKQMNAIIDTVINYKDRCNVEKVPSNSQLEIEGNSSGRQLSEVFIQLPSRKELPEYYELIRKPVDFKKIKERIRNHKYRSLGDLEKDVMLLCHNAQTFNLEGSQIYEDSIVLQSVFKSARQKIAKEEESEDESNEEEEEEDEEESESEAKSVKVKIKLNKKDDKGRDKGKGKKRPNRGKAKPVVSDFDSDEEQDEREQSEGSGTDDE
Sequence of UniProt Q86TU7 (Q86TU7 whole entry): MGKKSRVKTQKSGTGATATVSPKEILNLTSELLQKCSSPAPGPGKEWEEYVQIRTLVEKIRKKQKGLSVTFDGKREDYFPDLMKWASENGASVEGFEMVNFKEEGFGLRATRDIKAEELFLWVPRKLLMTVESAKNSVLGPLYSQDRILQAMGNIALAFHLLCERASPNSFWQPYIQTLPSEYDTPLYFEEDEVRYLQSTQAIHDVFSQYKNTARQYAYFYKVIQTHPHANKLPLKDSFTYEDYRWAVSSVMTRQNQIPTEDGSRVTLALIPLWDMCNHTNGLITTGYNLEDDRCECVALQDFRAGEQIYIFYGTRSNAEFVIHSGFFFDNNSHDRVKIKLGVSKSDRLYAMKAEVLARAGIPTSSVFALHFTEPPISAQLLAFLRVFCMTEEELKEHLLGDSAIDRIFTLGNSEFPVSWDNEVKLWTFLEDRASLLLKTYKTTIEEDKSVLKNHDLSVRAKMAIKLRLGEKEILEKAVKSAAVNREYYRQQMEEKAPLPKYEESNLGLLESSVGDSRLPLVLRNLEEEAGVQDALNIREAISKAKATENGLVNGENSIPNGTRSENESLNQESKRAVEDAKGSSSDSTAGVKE
Sequence of UniProt Q96T23 (Q96T23 whole entry, looked up): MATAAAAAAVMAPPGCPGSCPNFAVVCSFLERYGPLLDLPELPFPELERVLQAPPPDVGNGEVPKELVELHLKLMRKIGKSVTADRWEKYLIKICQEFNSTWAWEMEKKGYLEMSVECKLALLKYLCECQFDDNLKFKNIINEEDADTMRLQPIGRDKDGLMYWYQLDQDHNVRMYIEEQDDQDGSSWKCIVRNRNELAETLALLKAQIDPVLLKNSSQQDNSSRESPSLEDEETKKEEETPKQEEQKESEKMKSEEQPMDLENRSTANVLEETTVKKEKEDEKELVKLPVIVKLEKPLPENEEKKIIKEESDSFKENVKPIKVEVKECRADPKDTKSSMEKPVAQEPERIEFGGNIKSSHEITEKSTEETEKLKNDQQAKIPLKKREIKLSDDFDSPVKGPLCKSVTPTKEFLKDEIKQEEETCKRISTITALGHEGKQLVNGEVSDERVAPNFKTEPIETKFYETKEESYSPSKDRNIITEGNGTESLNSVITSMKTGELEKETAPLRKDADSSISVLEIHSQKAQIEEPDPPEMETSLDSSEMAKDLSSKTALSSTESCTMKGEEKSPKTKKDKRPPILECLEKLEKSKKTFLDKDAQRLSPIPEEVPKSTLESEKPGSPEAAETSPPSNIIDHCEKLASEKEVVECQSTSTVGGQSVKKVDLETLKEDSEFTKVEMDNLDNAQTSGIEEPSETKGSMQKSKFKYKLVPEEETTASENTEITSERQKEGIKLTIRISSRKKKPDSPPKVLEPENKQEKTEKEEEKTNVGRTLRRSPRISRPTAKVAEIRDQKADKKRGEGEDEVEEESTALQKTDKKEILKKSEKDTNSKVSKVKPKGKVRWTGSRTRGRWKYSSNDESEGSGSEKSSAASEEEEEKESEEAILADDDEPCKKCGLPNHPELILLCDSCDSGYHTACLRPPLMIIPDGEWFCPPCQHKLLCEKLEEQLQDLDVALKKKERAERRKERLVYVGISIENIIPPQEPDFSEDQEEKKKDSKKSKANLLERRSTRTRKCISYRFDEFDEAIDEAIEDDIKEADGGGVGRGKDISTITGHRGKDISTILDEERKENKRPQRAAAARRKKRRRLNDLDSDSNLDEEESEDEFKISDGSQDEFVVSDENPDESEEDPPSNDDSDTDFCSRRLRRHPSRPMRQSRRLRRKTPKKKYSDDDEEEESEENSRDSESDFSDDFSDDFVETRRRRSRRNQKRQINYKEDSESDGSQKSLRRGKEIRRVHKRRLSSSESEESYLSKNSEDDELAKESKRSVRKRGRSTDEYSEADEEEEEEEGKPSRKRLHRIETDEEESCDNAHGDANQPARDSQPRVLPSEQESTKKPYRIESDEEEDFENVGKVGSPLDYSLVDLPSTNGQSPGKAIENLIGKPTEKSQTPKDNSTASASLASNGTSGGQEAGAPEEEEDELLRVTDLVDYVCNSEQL

“RTN3_O95197-3_46_SCSSSCAVHDLIFWR (UniProt O95197)”: the “probe-labelled cysteine peptide fold change” value (10 µM) was -0.00795 and the “probe-labelled cysteine peptide fold change” value (50 µM) was -0.919.
The matching figures for “SMARCA2_P51531_1016_ICNHPYMFQHIEESFAEHLGYSNGVINGAELYR (UniProt P51531)”: -0.0517 and -0.116.
The corresponding values for “SCAF11_Q99590_752_QMNENSVTHCSENNMPSSDLADEK (UniProt Q99590)” are 0.00365 and -0.727.
Regarding “SCAF11_Q99590_553_TDVCTVHLPNDFPTCLTSESK (UniProt Q99590)”, the “probe-labelled cysteine peptide fold change” value was 0.0519 (10 µM) and -0.221 (50 µM).
With “SBF1_O95248_839_VCTESGVTSDHLK (UniProt O95248)”, the “probe-labelled cysteine peptide fold change” value (10 µM) was determined as 0.116 and the “probe-labelled cysteine peptide fold change” value (50 µM) stood at 0.0908.
With “SPATA5_Q8NB90_459_HPSIIFIDELDALCPK (UniProt Q8NB90)”, the “probe-labelled cysteine peptide fold change” value reads like this: (10 µM) -0.0102; (50 µM) -0.321.
Take “SCFD2_Q8WU76_507_ALAQVFCEESGLSPLLQK (UniProt Q8WU76)”: the “probe-labelled cysteine peptide fold change” value runs as follows: (10 µM) 0.0961; (50 µM) 0.0426.
The matching figures for “SMARCC1_Q92922_761_VDPTYGLESSCIAGTGPDEPEKLEGAEEEK (UniProt Q92922)”: -0.397 and -0.234.
The corresponding values for “RTN3_O95197-3_42_SCSSSCAVHDLIFWR (UniProt O95197)” are -0.124 and -0.737.
The corresponding values for “SEL1L3_Q68CR1_475_QEACHLHNSYLDLQR (UniProt Q68CR1)” are -0.0373 and -0.0246.
Regarding “SLMAP_Q14BN4_120_KVTHGCIVSTIK (UniProt Q14BN4)”, the “probe-labelled cysteine peptide fold change” value is -0.0304 (10 µM) and 0.0755 (50 µM).
With “RRP12_Q5JTH9_673_GCQAEADRAEVSR (UniProt Q5JTH9)”, the “probe-labelled cysteine peptide fold change” value reads like this: (10 µM) 0.0652; (50 µM) -0.00566.
The matching figures for “SAR1A_Q9NR31_178_ELNARPMEVFMCSVLKR (UniProt Q9NR31)”: -0.614 and -0.486.
Turning to “SNUPN_O95149_199_GHPFYDCQTDFR (UniProt O95149)”, the “probe-labelled cysteine peptide fold change” value runs as follows: (10 µM) 0.47; (50 µM) 0.00215.
As for “SMCHD1_A6NHR9_474_RPIFECFWNGR (UniProt A6NHR9)”, the “probe-labelled cysteine peptide fold change” value reads like this: (10 µM) -0.00857; (50 µM) 0.0994.
As for “SMC1A_Q14683_781_MNQVEDEVFEEFCR (UniProt Q14683)”, the “probe-labelled cysteine peptide fold change” value stood at 0.0344 (10 µM) and 0.0302 (50 µM).
The matching figures for “RSF1_Q96T23_1311_IETDEEESCDNAHGDANQPAR (UniProt Q96T23)”: 0.0514 and 0.0946.
Regarding “SLPI_P03973_51+57_YKKPECQSDWQCPGK (UniProt P03973)”, the “probe-labelled cysteine peptide fold change” value is -0.301 (10 µM) and -0.883 (50 µM).
The matching figures for “SMARCB1_Q12824_167_TFPLCFDDHDPAVIHENASQPEVLVPIRLDMEIDGQKLR (UniProt Q12824)”: -0.0714 and 0.0299.
On to “SMU1_Q2TAY7_416_NPEHFVVCNR (UniProt Q2TAY7)”, for which the “probe-labelled cysteine peptide fold change” value is -0.00322 (10 µM) and 0.0655 (50 µM).
The corresponding values for “SETD3_Q86TU7_36_CSSPAPGPGK (UniProt Q86TU7)” are -0.0972 and -0.145.
The matching figures for “SIPA1_Q96FS4_467_AHTPCTPHTTYR (UniProt Q96FS4)”: 0.187 and 0.0943.
The matching figures for “SLC25A10_Q9UBX3_69_TDGILALYSGLSASLCR (UniProt Q9UBX3)”: 0.0966 and 0.615.
In the case of “SCAF11_Q99590_566_VYQPVSCPLSDLSENVESVVNEEK (UniProt Q99590)”, the “probe-labelled cysteine peptide fold change” value is, setting by setting: (10 µM) -0.0494; (50 µM) -0.138.
The matching figures for “RRP8_O43159_451_AQLSGLQLQPCLYK (UniProt O43159)”: 0.0693 and -0.167.
The matching figures for “SDF2_Q99470_137_NLHSHHFTSPLSGNQEVSAFGEEGEGDYLDDWTVLCNGPYWVR (UniProt Q99470)”: 0.298 and 0.622.
The matching figures for “SP1_P08047_633_KQHICHIQGCGK (UniProt P08047)”: -0.185 and -0.216.
In the case of “SBF1_O95248_987_SCTFQLLK (UniProt O95248)”, the “probe-labelled cysteine peptide fold change” value reads like this: (10 µM) -0.0361; (50 µM) 0.064.
The matching figures for “SIRT6_Q8N6T7_141_LAELHGNMFVEECAK (UniProt Q8N6T7)”: 0.087 and 0.00561.
With “SNUPN_O95149_356_GSSHSPDHPGCLMEN (UniProt O95149)”, the “probe-labelled cysteine peptide fold change” value (10 µM) was 0.0268 and the “probe-labelled cysteine peptide fold change” value (50 µM) was -0.656.
The corresponding values for “SFMBT2_Q5VUG0_796_CPPTKPEGTEDTKQEEEERLVLESNPLEWTVTDVVR (UniProt Q5VUG0)” are -0.043 and -0.0391.
Consider “RPS6KA1_Q15418_432_ETIGVGSYSECKR (UniProt Q15418)”, for which the “probe-labelled cysteine peptide fold change” value reads like this: (10 µM) 0.185; (50 µM) -0.833.
The matching figures for “RSL1D1_O76021_96_SDSEDICLFTK (UniProt O76021)”: -0.0174 and -0.141.
The matching figures for “S100A10_P60903_62_DLDQCR (UniProt P60903)”: -0.0944 and -0.0317.
The corresponding values for “RPS17_P08708_35_RVCEEIAIIPSKK (UniProt P08708)” are -0.177 and 0.0725.
Turning to “SEC62_Q99442_55_AVDCLLDSK (UniProt Q99442)”, the “probe-labelled cysteine peptide fold change” value (10 µM) is -0.122 and the “probe-labelled cysteine peptide fold change” value (50 µM) is -0.249.
The corresponding values for “SNRPC_P09234_25_KTHCSGR (UniProt P09234)” are -0.332 and -0.766.
Turning to “SNX27_Q96L92_432+434_TCEGYNEIIFPHCACDSR (UniProt Q96L92)”, the “probe-labelled cysteine peptide fold change” value by setting is: (10 µM) 0.835; (50 µM) 0.695.

The values above are taken from the supplement of paper PMC12067093, “Discovery and optimisation of a covalent ligand for TRIM25 and its application to targeted protein ubiquitination” (Chemical Science, 2025).
